VP16 counter – VP16 counterscreen qHTS for inhibitors of ROR gamma transcriptional activity; 310,000 compounds, 3.5% hits; AID 2546, 2010; Potency, µM (doses to about 53.6 µM), actives largely listed as inhibitors; Drosophila S2 Gal4-VP16 UAS-luciferase, luminescence, 20 h;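 further: Gal4-VP16 expression switched on by copper sulfate through the metallothionein promoter; nearly all actives have a fitted effect of over 50% in size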
RORgamma inh – qHTS for inhibitors of ROR gamma transcriptional activity; Drosophila S2 Gal4-RORgamma UAS-luciferase reporter, 20 h; AID 2551, 2010; Potency, µM (titrated, usually from 53.6 µM), hits mostly inhibitors; 310,000 compounds, 5.4% hits; further: nearly all actives have a fitted effect of over 60% in size
Target sequence (P51450 whole entry, looked up, the tested form may be a part): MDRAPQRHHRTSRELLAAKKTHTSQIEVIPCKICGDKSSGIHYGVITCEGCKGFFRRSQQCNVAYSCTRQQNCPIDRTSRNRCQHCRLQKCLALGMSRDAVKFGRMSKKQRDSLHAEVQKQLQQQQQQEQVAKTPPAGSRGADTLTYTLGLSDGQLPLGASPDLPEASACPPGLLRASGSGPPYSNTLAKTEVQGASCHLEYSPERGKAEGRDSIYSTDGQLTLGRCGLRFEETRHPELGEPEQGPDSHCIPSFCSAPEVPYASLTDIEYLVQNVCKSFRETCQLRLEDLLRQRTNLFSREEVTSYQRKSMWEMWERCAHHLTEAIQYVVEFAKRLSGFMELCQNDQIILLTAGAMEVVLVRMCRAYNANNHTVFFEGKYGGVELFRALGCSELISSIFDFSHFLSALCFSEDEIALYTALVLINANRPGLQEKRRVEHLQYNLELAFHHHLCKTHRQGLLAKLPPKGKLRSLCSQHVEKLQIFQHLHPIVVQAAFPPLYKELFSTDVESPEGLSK
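Read-out: Photinus luciferase luminescence; inhibitors lower reporter signal. Insect Schneider cells with Gal4-ROR gamma fusion under metallothionein promoter, UAS reporter; 700 uM final copper sulfate induction, 20 hr, ambient temperature.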
CtBP-E1A inh – qHTS Assay for Inhibitors of the CtBP/E1A Interaction. activity change, % (test concentration not listed). AlphaScreen GST-E1A/His-CtBP binding, 1536-well; hits give low values. 340,000 compounds, 0.49% hits. CtBP / adenovirus E1A interaction (AlphaScreen); in the data active means activity change below about -65%; inconclusive means mostly about -30% to -63%
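AlphaScreen with 125 nM GST-E1A and 125 nM His-CtBP (5X stocks) in Tris pH 8.0, 300 mM NaCl, BSA, Tween 20, TCEP. Compounds preincubated 2 h at 37 deg C, then glutathione donor/nickel acceptor beads added for 1 h at 37 deg C in dark.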
Six1-Eya2 inh – qHTS Assay for Inhibitors of the Six1/Eya2 Interaction | 360,000 compounds, 0.56% hits | Homeobox protein SIX1 (Homo sapiens) + Protein phosphatase EYA2 (Homo sapiens), … | activity change, % (test concentration not listed) | AID 651725, 2012 | AlphaScreen GST-Six1/His-Eya2 binding, biochemical; hits give low values; in the data active means activity change below about -65%; inconclusive means mostly about -30% to -63%
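Compounds are tested against tagged Six1 and Eya2 proteins bridged by glutathione donor and nickel acceptor beads; after a one-hour incubation at 37 °C without light, AlphaScreen emission is recorded.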
PKM2 act – qHTS Assay for Activators of Human Muscle isoform 2 Pyruvate Kinase | Pyruvate kinase PKM (Homo sapiens), P14618 | 260,000 compounds, 0.34% hits | AID 1631, 2009 | purified PKM2, Kinase-Glo ATP luminescence, activation; response scale: 0% is enzyme alone, no compound | Potency, µM (doses to about 57.5 µM), actives largely listed as activators; further: nearly all actives have a fitted effect of over 55% in size
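hPK-M2, >95% pure; 0.1 mM ADP / 0.5 mM PEP final; imidazole pH7.2 buffer w/ 7 mM MgCl2, 50 mM KCl; 1 h RT; Kinase-Glo lum. Intermediate enzyme activity for dual inhibitor/activator qHTS.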
A number is an active result; [ ] = dose if it differs, or a comment. Hits are enriched below; roughly 5.6% of the tested compounds scored in any of these assays. Unless noted, the call rests on the fitted dose curve; in most records, active means well fitted curve in the direction sought with a large enough effect; inconclusive means small, poorly fitted or top-dose-only effect, or another doubt; inactive means no such curve, though single readings can be large; an effect the other way counts as inactive or inconclusive.

`O=C1SCCN1N=Cc1ccc([N+](=O)[O-])o1` gave CtBP-E1A inh inactive and Six1-Eya2 inh inactive.
For COc1cc(/C=C2/C(=N)N3N=C(CC(=O)N4CCOCC4)SC3=NC2=O)ccc1OCc1ccc(F)cc1 the results were VP16 counter inactive, RORgamma inh inactive, CtBP-E1A inh inactive and Six1-Eya2 inh inactive.
For CCOC(=O)COc1c(Cl)cc(C2NC(=S)NC(c3ccccc3)=C2C(C)=O)cc1OCC (stereo unspecified) the results were VP16 counter 3.16µM, RORgamma inh 3.55µM, CtBP-E1A inh inactive, Six1-Eya2 inh inactive and PKM2 act inactive.
For Cc1ccc(-c2cc3c(N=O)c4ccccc4c-3n[nH]2)cc1 the results were VP16 counter inconclusive, RORgamma inh 10µM, CtBP-E1A inh inactive, Six1-Eya2 inh inactive and PKM2 act inactive.
CN1CC(=O)NC1=NC(=O)c1cc(F)c(F)cc1Cl was read as VP16 counter inconclusive, RORgamma inh 10µM, CtBP-E1A inh inactive, Six1-Eya2 inh inactive and PKM2 act inactive.
For CCC1S/C(=N/N=C/c2cccs2)NC1=O (stereo unspecified) the results were VP16 counter 3.98µM, RORgamma inh 0.794µM, CtBP-E1A inh inactive, Six1-Eya2 inh inactive and PKM2 act inactive.
`CSc1nc2ccccc2nc1N(C)S(=O)(=O)c1ccc(C)cc1` gave VP16 counter inactive, RORgamma inh inactive, CtBP-E1A inh inactive, Six1-Eya2 inh inactive and PKM2 act inactive.
Screening CC1(C)SC(=S)N(/N=C/c2cccnc2)C1N(O)C(=O)Nc1ccccc1 (stereo unspecified) returned VP16 counter inactive, RORgamma inh inactive, Six1-Eya2 inh inactive and PKM2 act inactive.
For C=CC1=C2C=C(C3CC3)N(Cc3ccccc3)C=C2C(=O)C(C)(OC(=O)c2ccco2)C1=O (stereo unspecified) the results were PKM2 act inactive[11.5 µM].
Screening COc1ccc2c(=O)c3ccccc3oc2c1 returned VP16 counter inactive, RORgamma inh inactive, CtBP-E1A inh inactive, Six1-Eya2 inh inactive and PKM2 act inactive.
CC(C)NC(=S)N/N=C/C1=CCC2CC1C2(C)C (stereo unspecified) was read as VP16 counter 1.8µM, RORgamma inh 0.79µM, CtBP-E1A inh inactive, Six1-Eya2 inh inactive and PKM2 act inactive.
Cc1cccc2c1N(CCCOc1ccccc1)C(=O)C2=O was read as VP16 counter inconclusive, RORgamma inh inactive, CtBP-E1A inh inactive, Six1-Eya2 inh inactive and PKM2 act inactive.
For CCN(CC)Cc1c(C(=O)N/N=C/c2cccs2)nnn1-c1nonc1N the results were VP16 counter inactive, RORgamma inh inconclusive, CtBP-E1A inh inactive and Six1-Eya2 inh inactive.
`COc1cc(/C(O)=C(\C#N)c2nc3ccccc3[nH]2)cc(OC)c1OC` gave VP16 counter inconclusive, RORgamma inh 11.2µM, Six1-Eya2 inh inactive and PKM2 act inactive.
`O=C(/C=C/c1ccc(Cl)cc1)NC(=S)Nc1ccc(NC(=O)c2ccco2)cc1` gave VP16 counter 7.08µM, RORgamma inh 4.47µM, CtBP-E1A inh inactive, Six1-Eya2 inh inactive and PKM2 act inactive.
For Cc1ccc(C(=O)NC(=S)Nc2ccc(CN3CCCCC3)cc2)c(C)c1 the results were VP16 counter inconclusive, RORgamma inh 13µM, CtBP-E1A inh inactive, Six1-Eya2 inh inactive and PKM2 act inactive.
`Cc1ccc(CNC(=O)c2nn(C)c(C)c2[N+](=O)[O-])cc1` gave VP16 counter inactive, RORgamma inh inactive, CtBP-E1A inh inactive, Six1-Eya2 inh inactive and PKM2 act inactive.
`Oc1ccc(N=Nc2ccccc2C(F)(F)F)c2cccnc12` gave VP16 counter 3.5µM, RORgamma inh 3.5µM and Six1-Eya2 inh inactive.
For Nc1nc(-c2ccccc2)c(-c2ccccc2)n1N the results were VP16 counter 1.4µM, RORgamma inh 0.4µM, CtBP-E1A inh inactive and Six1-Eya2 inh inactive.

Screening results from PubChem BioAssay.
